Sampled rows, rich in hits. Any-hit rate of the full collection: about 11%.
IMPase cell inh = membrane-permeable compound that blocks inositol monophosphatase. P97697. CHO-M1 cells, IP1 accumulation, HTRF TR-FRET ratio. inhibition (IP1 accumulation), % at 46.1 µM. 120,000 tested, under 10 active; active = well fitted curve in the direction sought with a large enough effect in the signal ratio, not every such curve was filed as active; inconclusive = small, poorly fitted or top-dose-only effect, or a change in a side signal; inactive = no such curve, though single readings can be large or run the other way; the % refers to the signal ratio;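 note: cells stimulated with carbachol in lithium chloride buffer; plate controls were DMSO basal wells for no effect and reference inhibitor wells for full effect; higher means more IMPase inhibition seen as more IP1 and lower FRET ratio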
Target sequence (P97697 whole entry, looked up): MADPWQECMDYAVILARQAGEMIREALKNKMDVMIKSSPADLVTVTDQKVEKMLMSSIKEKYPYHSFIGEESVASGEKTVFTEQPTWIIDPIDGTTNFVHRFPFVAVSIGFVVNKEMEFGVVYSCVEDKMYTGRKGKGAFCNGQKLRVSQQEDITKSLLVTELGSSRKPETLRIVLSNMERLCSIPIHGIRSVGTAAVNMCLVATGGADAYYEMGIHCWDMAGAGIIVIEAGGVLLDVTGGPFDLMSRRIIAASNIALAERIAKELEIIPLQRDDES
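CHO-M1 cells (CHO stably expressing M1 receptor), compound up to 46 uM final, stimulated with carbachol (50 uM as added) in buffer with 50mM LiCl, pH 7.4, 30 min at 37C. Cytosolic IP1 read by TR-FRET; AC50 from Hill fits.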
ALDH1A1 inh = inhibitors of human aldehyde dehydrogenase 1A1 | P00352 | Purified ALDH1A1, NADH fluorescence, propionaldehyde substrate | Potency, µM (doses to about 75.3 µM), for the others: at the top dose activity, negative = inhibition, most hits filed as inhibitors | 220,000 compounds, 7.3% hits | AID 1030; active = well fitted inhibition curve with a large enough effect, not every such curve was filed as active; inconclusive = small, poorly fitted or top-dose-only effect, or another doubt; inactive = no such curve, though single readings can be large or run the other way;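 note: potency is the fitted concentration of half-maximal effect; plate controls were no enzyme wells and a reference inhibitor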
NPSR antagonist = antagonists of human neuropeptide S receptor cAMP signaling. Q6W5P4. CHO-NPSR cells, cAMP TR-FRET, antagonist mode. Potency, µM (top dose mostly 38.3 µM), inactives show top-dose activity change, negative = inhibition, hits mostly inhibitors. 220,000 compounds, 1% hits; note: potency is the fitted concentration of half-maximal effect; nearly all actives have a fitted effect of over 50% in size
Target sequence (Q6W5P4 whole entry, looked up): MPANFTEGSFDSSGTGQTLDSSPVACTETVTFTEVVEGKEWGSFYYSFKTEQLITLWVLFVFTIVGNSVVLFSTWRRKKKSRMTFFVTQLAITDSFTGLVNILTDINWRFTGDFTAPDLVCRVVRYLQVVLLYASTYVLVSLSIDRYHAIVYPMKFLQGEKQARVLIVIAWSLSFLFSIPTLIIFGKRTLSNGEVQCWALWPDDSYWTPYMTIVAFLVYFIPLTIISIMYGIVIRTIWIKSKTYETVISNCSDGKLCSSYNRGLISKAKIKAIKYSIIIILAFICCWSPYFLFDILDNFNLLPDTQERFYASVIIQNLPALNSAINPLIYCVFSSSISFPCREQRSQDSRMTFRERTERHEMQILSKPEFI
PNC assembly inh = perinucleolar compartment assembly inhibition. PC3M PTB-GFP, PNC prevalence imaging, 16 h; active compounds read low. 140,000 compounds, 3.1% hits. activity change (PNC), negative = inhibition, % at 10 µM;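 active = readout at or below -70, meaning at least 70% loss of cells showing the perinucleolar compartment, a nuclear body marking cancer cells; inconclusive = readout between -30 and a set limit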;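 note: plate controls were DMSO wells for no effect and camptothecin positive control wells for full effect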
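Compounds are pinned in duplicate onto adhered PC3M cells stably expressing GFP-tagged PTB and incubated 16 h at 37 C. Cells are then fixed, nuclei stained with Hoechst, and PNC-positive cells counted.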
IMPase Li cell = membrane-permeable IMPase blocker, potentiated with lithium. Potency, µM (top dose mostly 59.4 µM), without a hit: top-dose activity, negative = IMPase inhibition, most hits filed as inhibitors. CHO-M1 cells, IP1 TR-FRET (IP-One), carbachol + lithium. 210,000 compounds, 0.35% hits. AID 1457;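 note: IP1 builds up when IMPase is blocked and the TR-FRET signal falls; potency is the fitted concentration of half-maximal effect; plate controls were basal vehicle for no effect and high inhibitor control for full effect; nearly all actives have a fitted effect of over 50% in size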
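CHO-M1, 2000 cells/well, 16–30 h culture; cpd + low Li+, 30 min 37C; lysis with d2-IP1/Eu-anti-IP1 Ab, 10 min RT; TR-FRET 665/620 ratio and 620 channel; AC50 via Hill.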
HPGD block = inhibitors of human 15-hydroxyprostaglandin dehydrogenase (HPGD); P15428; purified HPGD, NADH fluorescence kinetic, PGE2 substrate; Potency, µM, for the others: at the highest dose activity change, negative = inhibition, hits mostly inhibitors; 150,000 compounds, 4.3% hits; active = well fitted inhibition curve with a large enough effect, not every such curve was filed as active; inconclusive = small, poorly fitted or top-dose-only effect, or another doubt; inactive = no such curve, though single readings can be large or run the other way; note: potency is the fitted concentration of half-maximal effect
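20 nM HPGD preincubated 15 min at room temperature with compound in 50 mM Tris-HCl pH 8, 0.01% Tween 20. Started with 1 mM NAD+ and 30 uM prostaglandin E2; NADH fluorescence (360/450 nm) read 5 times over 30-s intervals, last minus first.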
An asterisk follows results filed as active; [ ] = another dose, or the depositor's remark. Unless noted, calls come from the whole dose curve; as a rule, active = well fitted curve in the direction sought with a large enough effect; inconclusive = small, poorly fitted or top-dose-only effect, or another doubt; inactive = no such curve, though single readings can be large; an effect the other way counts as inactive or inconclusive. Unless noted, % is set by controls: 0 for no effect and ±100 for the full control effect.

For O=c1cnn([C@@H]2O[C@H](CO)[C@@H](O)[C@H]2O)c(=O)[nH]1 the results were ALDH1A1 inh -2%, NPSR antagonist 19%, PNC assembly inh -111*, IMPase Li cell -8% and HPGD block 1%.
`Cc1ccccc1N1Cc2ccccc2C1` gave ALDH1A1 inh 28µM*, NPSR antagonist 3%, PNC assembly inh -28, IMPase Li cell 6% and HPGD block inconclusive.
Screening C=CCn1c(=S)[nH]c2ccccc2c1=O returned IMPase cell inh 10, ALDH1A1 inh -1%, NPSR antagonist 4%[46.1 µM], PNC assembly inh -24, IMPase Li cell -10% and HPGD block -1%.
For CCOC(=O)c1c(NC(=S)Nc2cccc(C)c2)sc2c1CC(C)(C)SC2 the results were IMPase cell inh -21, ALDH1A1 inh 4µM*, NPSR antagonist -56%, PNC assembly inh inconclusive, IMPase Li cell -2% and HPGD block inconclusive.
`CCCCCCC1CC(=O)NC(=S)N1` (centres undefined) gave ALDH1A1 inh 4µM*, NPSR antagonist 12% and IMPase Li cell 5%.
CCC(C)NC(=O)Cc1c(OC)ccc2cc(Br)ccc12 (centres undefined) was read as ALDH1A1 inh -1%, NPSR antagonist -38% and IMPase Li cell inconclusive.
For Cc1ccc(S(=O)(=O)N(CCCO)CC(O)CON=C2c3ccccc3-c3ccccc32)cc1 (centres undefined) the results were IMPase cell inh 2, ALDH1A1 inh 8.9µM*, NPSR antagonist 18%, PNC assembly inh 32, IMPase Li cell 11% and HPGD block -9%.
Screening Cc1ccc(C2CC(c3cccc(Br)c3)Nc3nnnn32)cc1 (centres undefined) returned IMPase cell inh 5, ALDH1A1 inh 18µM*, NPSR antagonist -14%[46.1 µM], PNC assembly inh inconclusive, IMPase Li cell 23% and HPGD block -24%.
Screening CCN(CC)CCNC(=O)CCn1c(=S)[nH]c2cc3c(cc2c1=O)OCO3 returned IMPase cell inh 2, ALDH1A1 inh 17%, NPSR antagonist -8%[46.1 µM], PNC assembly inh -1, IMPase Li cell 27%[38.3 µM] and HPGD block -15%.
Screening Cc1cc(C)nc(SCC(=O)N2CCCCC2)n1 returned IMPase cell inh 7, ALDH1A1 inh inconclusive, NPSR antagonist -9%[46.1 µM], PNC assembly inh inconclusive, IMPase Li cell -8%[38.3 µM] and HPGD block 7.9µM*.
For CCN(CC)c1ccc(-c2nn3c(-c4n[nH]c5c4CCC5)nnc3s2)cc1 the results were IMPase cell inh 1, ALDH1A1 inh inconclusive, NPSR antagonist 0%[46.1 µM], PNC assembly inh -99*, IMPase Li cell -1%[38.3 µM] and HPGD block inconclusive.
O=C1C2C3C=CC(CC3)C2C(=O)N1c1ccc2c(c1)OCO2 (centres undefined) was read as IMPase cell inh -10, ALDH1A1 inh inconclusive, NPSR antagonist 4%, PNC assembly inh -11, IMPase Li cell 8% and HPGD block -13%.
COCCNC(=O)C(c1ccc(F)cc1)N(CCOC)C(=O)CCC(=O)Nc1nccs1 (centres undefined) was read as IMPase cell inh 2, ALDH1A1 inh 7%, NPSR antagonist 8%[46.1 µM], PNC assembly inh -108*, IMPase Li cell 18%[38.3 µM] and HPGD block -1%.
For Cc1cc([N+](=O)[O-])nn1CC(=O)NNC(=S)Nc1ccc([N+](=O)[O-])cc1 the results were IMPase cell inh -7, ALDH1A1 inh 22µM*, NPSR antagonist -4%[46.1 µM], PNC assembly inh 46, IMPase Li cell -13%[38.3 µM] and HPGD block -20%.
Screening CCCCC(=O)Nc1ccc(NC(=O)CC)cc1OC returned IMPase cell inh 4, ALDH1A1 inh 2%, NPSR antagonist -4%[46.1 µM], PNC assembly inh -84*, IMPase Li cell 10%[38.3 µM] and HPGD block -11%.
`Cc1occc1C(=O)NN=C1C2CC3CC(C2)CC1C3` gave IMPase cell inh inconclusive, ALDH1A1 inh inconclusive, NPSR antagonist -12%[46.1 µM], PNC assembly inh -100*, IMPase Li cell -1% and HPGD block -7%.
For COCc1cc(S(=O)c2ccc(Cl)cc2)nc(C)n1 (centres undefined) the results were ALDH1A1 inh 18µM*, NPSR antagonist -23% and IMPase Li cell -5%.
`O=C(CSc1nc2ccccc2s1)NNC(=O)Nc1ccc(Cl)c(Cl)c1` gave IMPase cell inh -5, ALDH1A1 inh 2%, NPSR antagonist -20%[46.1 µM], PNC assembly inh inconclusive, IMPase Li cell 8% and HPGD block -6%.
Screening O=C(O)C(Cc1ccc(O)cc1)N1C(=O)C2CCCCC2C1=O (centres undefined) returned NPSR antagonist -6%[7.67 µM].
`O=C(NCc1ccco1)C(=O)NCC1OCCCN1S(=O)(=O)c1ccc(F)cc1` (centres undefined) gave ALDH1A1 inh inconclusive, NPSR antagonist 14% and IMPase Li cell 3%.
Screening O=C(Nc1ccc(F)c(F)c1)c1ccccc1-c1ccccc1 returned IMPase cell inh -2, ALDH1A1 inh 2%, NPSR antagonist -27%[46.1 µM] and PNC assembly inh 29.
For CN(Cc1ccc(Cl)cc1)C(=O)CCl the results were ALDH1A1 inh 0.5µM*, NPSR antagonist 0% and IMPase Li cell -11%.
C/C(N)=C(/C#N)C(=O)COC(=O)c1cc2c(s1)CCCC2 was read as ALDH1A1 inh -12%, NPSR antagonist -20% and IMPase Li cell -2%.
Screening Cc1ccc2[nH]c(=O)c(C(c3nnnn3C3CCCC3)N3CCCc4ccccc43)cc2c1 (centres undefined) returned IMPase cell inh 2, ALDH1A1 inh 14µM*, NPSR antagonist 4%[46.1 µM], PNC assembly inh 24, IMPase Li cell -6% and HPGD block -15%.
For COc1ccc(C(=O)CSc2cc(C)nc3nc(C)nn23)cc1OC the results were IMPase cell inh -1, ALDH1A1 inh inconclusive, NPSR antagonist -19%[46.1 µM], PNC assembly inh 28, IMPase Li cell -24%[38.3 µM] and HPGD block -6%.
Screening Nc1nonc1-c1noc(CCCN2C(=O)c3ccccc3C2=O)n1 returned IMPase cell inh 3, ALDH1A1 inh -24%, NPSR antagonist -3%[46.1 µM], PNC assembly inh 55, IMPase Li cell -9%[38.3 µM] and HPGD block -7%.
`O=C(O)c1cccc(-n2c(-c3cnccn3)n[nH]c2=S)c1` gave ALDH1A1 inh -3%, NPSR antagonist 11% and IMPase Li cell 4%.
